# Paper PMC7862700, “An all-to-all approach to the identification of sequence-specific readers for epigenetic DNA modifications on cytosine”
# Columns and labels:
# Assay in all cases: DAPPL (digital affinity profiling via proximity ligation, sequencing); 10 mM Tris-HCl pH 7.5, 50 mM NaCl, 1 mM DTT, 4% glycerol, room temperature, 30 min; GST-TFs on glutathione beads, 16-mer random dsDNA library, 0.1% formaldehyde crosslink after washing; high values mean tight binding
# [1] = molecular target: T1, FLI1 (Homo sapiens, UniProt Q01543 1-452); details: protein: recombinant; tags: N-terminal GST; dsDNA, one strand shown
# T1 sequence: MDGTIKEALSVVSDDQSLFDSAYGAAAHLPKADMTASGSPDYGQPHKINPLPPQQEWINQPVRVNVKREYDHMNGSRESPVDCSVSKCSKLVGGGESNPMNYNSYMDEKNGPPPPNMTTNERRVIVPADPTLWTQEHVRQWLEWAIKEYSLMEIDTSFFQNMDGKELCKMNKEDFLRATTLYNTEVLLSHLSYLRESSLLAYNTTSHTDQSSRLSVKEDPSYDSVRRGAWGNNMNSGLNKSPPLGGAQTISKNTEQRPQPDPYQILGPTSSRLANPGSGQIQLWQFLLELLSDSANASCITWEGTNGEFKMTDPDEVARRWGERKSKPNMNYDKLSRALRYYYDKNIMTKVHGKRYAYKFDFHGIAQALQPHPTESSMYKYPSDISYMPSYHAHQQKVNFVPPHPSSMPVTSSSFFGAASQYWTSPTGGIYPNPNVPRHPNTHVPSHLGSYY
# Outline: (§1)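 Binding signal is given per hexamer as its read frequency for a factor divided by its frequency in the tag-only sample. GST-fused human transcription factors were expressed in yeast, captured on glutathione beads, barcoded with DNA and pooled with that sample, then incubated with 200 nmole of a 16-mer random double-stranded DNA library in Tris/NaCl/DTT/glycerol buffer for 30 min at room temperature. The pools were then washed, crosslinked, proximity-ligated, amplified by PCR and sequenced on an Illumina NextSeq500.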
# [2] = molecular target: T2, ELK1 (Homo sapiens, UniProt P19419 1-428); details: protein: recombinant; tags: N-terminal GST; dsDNA, one strand shown
# T2 sequence: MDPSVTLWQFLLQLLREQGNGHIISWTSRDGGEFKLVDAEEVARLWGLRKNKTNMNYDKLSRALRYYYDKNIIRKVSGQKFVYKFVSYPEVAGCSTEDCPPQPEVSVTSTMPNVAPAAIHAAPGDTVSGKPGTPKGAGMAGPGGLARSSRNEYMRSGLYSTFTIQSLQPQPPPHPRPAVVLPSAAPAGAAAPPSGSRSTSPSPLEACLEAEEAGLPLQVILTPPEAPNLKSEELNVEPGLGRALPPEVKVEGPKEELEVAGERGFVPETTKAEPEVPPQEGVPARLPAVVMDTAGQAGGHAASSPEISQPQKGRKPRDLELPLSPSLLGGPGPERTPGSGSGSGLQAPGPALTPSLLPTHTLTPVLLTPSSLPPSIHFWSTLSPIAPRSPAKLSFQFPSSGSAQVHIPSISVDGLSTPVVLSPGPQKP
# Outline: as §1
# [3] = molecular target: T3, GABPA (Homo sapiens, UniProt Q06546 1-454); details: protein: recombinant; tags: N-terminal GST; dsDNA, one strand shown
# T3 sequence: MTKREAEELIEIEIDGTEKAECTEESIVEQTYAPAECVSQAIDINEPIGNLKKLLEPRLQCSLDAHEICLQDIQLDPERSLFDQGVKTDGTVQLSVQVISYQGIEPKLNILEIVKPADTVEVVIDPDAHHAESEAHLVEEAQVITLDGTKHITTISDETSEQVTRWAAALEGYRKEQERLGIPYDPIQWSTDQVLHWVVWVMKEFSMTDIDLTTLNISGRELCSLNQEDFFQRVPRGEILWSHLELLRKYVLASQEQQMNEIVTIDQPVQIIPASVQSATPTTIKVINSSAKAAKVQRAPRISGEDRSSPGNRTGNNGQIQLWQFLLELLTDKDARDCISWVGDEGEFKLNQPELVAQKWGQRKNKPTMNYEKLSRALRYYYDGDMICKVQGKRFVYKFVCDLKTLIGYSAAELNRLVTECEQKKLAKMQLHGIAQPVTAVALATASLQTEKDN
# Outline: as §1
# [4] = molecular target: T4, ERG (Homo sapiens, UniProt P11308 1-479); details: protein: recombinant; tags: N-terminal GST; dsDNA, one strand shown
# T4 sequence: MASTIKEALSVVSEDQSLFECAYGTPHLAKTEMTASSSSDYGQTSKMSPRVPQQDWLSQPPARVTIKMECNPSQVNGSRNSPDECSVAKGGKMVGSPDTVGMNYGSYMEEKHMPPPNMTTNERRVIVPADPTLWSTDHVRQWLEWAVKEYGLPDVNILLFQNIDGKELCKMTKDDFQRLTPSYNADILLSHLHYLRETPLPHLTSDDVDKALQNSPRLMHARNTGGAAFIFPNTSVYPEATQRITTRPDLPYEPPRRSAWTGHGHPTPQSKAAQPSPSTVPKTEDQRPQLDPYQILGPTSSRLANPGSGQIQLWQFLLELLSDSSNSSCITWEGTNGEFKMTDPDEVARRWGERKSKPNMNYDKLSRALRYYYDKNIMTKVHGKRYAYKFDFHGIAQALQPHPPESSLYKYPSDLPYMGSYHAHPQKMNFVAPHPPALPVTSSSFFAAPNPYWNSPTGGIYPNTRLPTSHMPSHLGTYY
# Outline: as §1
# [5] = molecular target: ELF1 (Homo sapiens, UniProt P32519 1-619); details: protein: recombinant; tags: N-terminal GST; dsDNA, one strand shown
# Chain of ELF1 (P32519 whole entry): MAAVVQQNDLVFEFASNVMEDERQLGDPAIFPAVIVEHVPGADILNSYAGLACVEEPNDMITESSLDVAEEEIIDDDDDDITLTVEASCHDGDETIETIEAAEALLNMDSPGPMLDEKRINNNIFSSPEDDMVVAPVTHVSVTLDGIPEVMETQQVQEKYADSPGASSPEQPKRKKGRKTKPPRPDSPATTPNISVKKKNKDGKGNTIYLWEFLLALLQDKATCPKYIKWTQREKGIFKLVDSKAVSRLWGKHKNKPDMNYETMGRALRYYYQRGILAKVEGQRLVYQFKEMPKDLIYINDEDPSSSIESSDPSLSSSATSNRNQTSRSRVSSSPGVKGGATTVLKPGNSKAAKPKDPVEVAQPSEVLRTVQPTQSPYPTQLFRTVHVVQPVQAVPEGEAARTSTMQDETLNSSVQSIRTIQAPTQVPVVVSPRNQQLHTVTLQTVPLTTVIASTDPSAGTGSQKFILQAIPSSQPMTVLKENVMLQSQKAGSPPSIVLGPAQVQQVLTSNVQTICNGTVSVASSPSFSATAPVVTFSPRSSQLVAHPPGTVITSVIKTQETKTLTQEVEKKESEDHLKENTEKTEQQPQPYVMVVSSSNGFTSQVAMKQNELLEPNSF
# Outline: as §1
# [6] = molecular target: T5, EHF (Homo sapiens, UniProt Q9NZC4 1-300); details: protein: recombinant; tags: N-terminal GST; dsDNA, one strand shown
# T5 sequence: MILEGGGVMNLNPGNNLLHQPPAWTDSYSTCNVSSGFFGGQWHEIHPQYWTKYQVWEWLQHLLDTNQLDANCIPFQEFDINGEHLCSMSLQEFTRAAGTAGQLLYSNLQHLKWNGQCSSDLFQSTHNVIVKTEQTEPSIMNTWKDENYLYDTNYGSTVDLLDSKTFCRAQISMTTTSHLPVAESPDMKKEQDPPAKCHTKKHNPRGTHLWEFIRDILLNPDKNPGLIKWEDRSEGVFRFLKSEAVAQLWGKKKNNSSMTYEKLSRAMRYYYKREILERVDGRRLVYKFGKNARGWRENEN
# Outline: as §1
# [7] = molecular target: SPI1 (Homo sapiens, UniProt P17947 1-270); details: protein: recombinant; tags: N-terminal GST; dsDNA, one strand shown
# Outline: as §1
# [8] = molecular target: SPIB (Homo sapiens, UniProt Q01892 1-262); details: protein: recombinant; tags: N-terminal GST; dsDNA, one strand shown
# Chain of SPIB (Q01892 whole entry): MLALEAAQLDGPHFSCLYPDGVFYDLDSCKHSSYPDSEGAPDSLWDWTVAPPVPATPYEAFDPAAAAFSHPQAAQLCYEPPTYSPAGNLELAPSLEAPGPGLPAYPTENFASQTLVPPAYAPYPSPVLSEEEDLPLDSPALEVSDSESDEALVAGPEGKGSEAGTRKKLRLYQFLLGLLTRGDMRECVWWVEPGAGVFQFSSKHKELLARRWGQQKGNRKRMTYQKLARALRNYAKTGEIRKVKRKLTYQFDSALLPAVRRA
# Outline: as §1
# [9] = molecular target: T6, ELK3 (Homo sapiens, UniProt P41970 1-407); details: protein: recombinant; tags: N-terminal GST; dsDNA, one strand shown
# T6 sequence: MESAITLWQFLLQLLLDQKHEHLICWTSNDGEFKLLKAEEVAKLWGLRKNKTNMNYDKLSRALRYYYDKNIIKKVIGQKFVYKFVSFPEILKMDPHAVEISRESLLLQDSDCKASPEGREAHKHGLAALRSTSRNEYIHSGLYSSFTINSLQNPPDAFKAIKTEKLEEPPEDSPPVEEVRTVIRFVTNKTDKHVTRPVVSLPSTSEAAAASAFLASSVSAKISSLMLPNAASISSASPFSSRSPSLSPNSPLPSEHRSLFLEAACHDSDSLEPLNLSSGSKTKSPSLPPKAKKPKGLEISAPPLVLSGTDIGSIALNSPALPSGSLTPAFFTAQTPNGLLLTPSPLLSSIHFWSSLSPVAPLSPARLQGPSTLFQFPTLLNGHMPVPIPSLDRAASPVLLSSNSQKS
# Outline: as §1
# [10] = molecular target: T7, FEV (Homo sapiens, UniProt Q99581 1-238); details: protein: recombinant; tags: N-terminal GST; dsDNA, one strand shown
# T7 sequence: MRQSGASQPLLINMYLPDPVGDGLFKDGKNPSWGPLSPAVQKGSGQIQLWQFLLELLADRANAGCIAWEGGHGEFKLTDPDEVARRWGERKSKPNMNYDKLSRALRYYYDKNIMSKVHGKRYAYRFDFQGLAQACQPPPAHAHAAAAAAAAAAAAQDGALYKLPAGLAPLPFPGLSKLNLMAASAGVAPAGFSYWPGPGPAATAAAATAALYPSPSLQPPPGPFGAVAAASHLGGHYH
# Outline: as §1
# [11] = molecular target: ETV5 (Homo sapiens, UniProt P41161 1-510); details: protein: recombinant; tags: N-terminal GST; dsDNA, one strand shown
# Chain of ETV5 (P41161 whole entry): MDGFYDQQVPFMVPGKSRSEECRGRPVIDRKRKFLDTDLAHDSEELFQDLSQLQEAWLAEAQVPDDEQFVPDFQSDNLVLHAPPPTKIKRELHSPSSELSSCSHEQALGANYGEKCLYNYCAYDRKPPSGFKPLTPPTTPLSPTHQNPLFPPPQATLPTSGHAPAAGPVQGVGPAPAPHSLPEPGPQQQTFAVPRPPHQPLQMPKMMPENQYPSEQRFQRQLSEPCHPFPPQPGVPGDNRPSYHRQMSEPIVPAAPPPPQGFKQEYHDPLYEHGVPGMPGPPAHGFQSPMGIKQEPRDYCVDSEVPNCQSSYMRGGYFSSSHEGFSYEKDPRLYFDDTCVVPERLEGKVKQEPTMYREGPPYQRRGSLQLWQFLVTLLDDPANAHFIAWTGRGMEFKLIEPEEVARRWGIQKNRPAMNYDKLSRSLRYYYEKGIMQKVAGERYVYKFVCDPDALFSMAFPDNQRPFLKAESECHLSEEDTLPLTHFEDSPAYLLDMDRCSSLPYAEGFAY
# Outline: as §1
# [12] = molecular target: HSF1 (Homo sapiens, UniProt Q00613 1-529); details: protein: recombinant; tags: N-terminal GST; chain copies: 3; dsDNA, one strand shown
# Chain of HSF1 (Q00613 whole entry): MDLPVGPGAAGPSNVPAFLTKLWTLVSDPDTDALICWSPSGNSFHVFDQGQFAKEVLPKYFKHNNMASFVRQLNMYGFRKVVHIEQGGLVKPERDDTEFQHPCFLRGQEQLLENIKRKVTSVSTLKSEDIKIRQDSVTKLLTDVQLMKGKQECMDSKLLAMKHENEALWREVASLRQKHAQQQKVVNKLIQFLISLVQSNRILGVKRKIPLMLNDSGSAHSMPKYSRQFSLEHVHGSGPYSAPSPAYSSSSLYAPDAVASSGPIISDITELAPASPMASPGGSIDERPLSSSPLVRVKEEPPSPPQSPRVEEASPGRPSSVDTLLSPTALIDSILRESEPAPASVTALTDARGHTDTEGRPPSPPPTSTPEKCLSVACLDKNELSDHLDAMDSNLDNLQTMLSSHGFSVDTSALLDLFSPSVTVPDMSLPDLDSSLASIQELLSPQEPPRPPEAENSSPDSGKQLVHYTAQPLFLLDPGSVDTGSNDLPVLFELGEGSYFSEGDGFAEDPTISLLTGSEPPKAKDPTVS
# Outline: as §1
# [13] = molecular target: T8, SPIC (Homo sapiens, UniProt Q8N5J4 1-248); details: protein: recombinant; tags: N-terminal GST; dsDNA, one strand shown
# T8 sequence: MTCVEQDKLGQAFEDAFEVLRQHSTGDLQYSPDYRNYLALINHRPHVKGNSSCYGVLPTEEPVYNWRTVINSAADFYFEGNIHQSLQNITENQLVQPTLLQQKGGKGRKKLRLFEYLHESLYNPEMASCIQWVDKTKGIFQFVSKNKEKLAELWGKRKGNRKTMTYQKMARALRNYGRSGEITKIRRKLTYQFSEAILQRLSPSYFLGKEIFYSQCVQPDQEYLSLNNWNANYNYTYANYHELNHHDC
# Outline: as §1
# [14] = molecular target: ELF4 (Homo sapiens, UniProt Q99607 1-663); details: protein: recombinant; tags: N-terminal GST; dsDNA, one strand shown
# Chain of ELF4 (Q99607 whole entry): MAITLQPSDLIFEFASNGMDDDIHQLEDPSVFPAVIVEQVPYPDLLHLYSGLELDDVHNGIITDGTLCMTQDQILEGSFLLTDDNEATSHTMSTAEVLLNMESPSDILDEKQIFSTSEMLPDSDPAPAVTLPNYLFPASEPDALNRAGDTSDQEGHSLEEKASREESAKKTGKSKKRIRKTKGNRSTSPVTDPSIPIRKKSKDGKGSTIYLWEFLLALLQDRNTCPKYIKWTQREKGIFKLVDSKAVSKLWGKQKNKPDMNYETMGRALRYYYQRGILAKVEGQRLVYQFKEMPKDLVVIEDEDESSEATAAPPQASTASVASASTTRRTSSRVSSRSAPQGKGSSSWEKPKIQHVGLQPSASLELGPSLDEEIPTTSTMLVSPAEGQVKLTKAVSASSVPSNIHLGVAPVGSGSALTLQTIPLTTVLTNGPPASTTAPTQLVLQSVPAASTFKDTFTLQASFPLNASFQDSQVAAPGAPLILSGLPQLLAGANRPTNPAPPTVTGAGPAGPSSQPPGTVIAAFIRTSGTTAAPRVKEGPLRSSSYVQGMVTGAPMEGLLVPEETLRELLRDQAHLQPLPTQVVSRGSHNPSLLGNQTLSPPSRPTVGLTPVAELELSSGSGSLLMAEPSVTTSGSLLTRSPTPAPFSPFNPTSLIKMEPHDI
# Outline: as §1
# [15] = molecular target: T9, ETV2 (Homo sapiens, UniProt O00321 1-342); details: protein: recombinant; tags: N-terminal GST; dsDNA, one strand shown
# T9 sequence: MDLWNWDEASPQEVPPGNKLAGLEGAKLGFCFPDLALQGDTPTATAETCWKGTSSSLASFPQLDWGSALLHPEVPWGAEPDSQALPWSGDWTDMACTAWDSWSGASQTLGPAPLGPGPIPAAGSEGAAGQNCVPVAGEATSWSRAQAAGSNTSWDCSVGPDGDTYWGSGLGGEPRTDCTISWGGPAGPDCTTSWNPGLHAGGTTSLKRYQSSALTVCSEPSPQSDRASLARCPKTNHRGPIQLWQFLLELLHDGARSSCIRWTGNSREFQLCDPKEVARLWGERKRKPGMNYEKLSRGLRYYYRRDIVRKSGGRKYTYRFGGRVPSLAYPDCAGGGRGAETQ
# Outline: as §1
# [16] = molecular target: T10, ELF3 (Homo sapiens, UniProt P78545 1-371); details: protein: recombinant; tags: N-terminal GST; dsDNA, one strand shown
# T10 sequence: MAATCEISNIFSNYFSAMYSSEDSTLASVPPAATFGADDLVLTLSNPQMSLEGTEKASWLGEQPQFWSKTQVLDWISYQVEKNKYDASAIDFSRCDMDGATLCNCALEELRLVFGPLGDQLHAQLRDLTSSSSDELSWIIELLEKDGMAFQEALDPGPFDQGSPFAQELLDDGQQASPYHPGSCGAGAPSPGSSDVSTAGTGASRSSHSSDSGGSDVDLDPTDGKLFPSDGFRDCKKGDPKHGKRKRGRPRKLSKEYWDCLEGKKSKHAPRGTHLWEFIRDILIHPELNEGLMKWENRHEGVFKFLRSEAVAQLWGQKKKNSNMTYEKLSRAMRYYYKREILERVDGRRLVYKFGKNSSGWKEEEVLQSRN
# Outline: as §1
# [17] = molecular target: CRX (Homo sapiens, UniProt O43186 1-299); details: protein: recombinant; tags: N-terminal GST; dsDNA, one strand shown
# Chain of CRX (O43186 whole entry): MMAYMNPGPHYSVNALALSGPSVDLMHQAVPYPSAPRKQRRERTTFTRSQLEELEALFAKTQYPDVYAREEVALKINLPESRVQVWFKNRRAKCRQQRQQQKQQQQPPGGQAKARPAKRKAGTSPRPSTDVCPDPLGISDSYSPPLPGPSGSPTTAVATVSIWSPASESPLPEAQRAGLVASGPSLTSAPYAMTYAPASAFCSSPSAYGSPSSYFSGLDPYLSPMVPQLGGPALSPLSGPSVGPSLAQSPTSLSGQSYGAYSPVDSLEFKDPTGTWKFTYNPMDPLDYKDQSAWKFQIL
# Outline: as §1
# [18] = molecular target: ETV1 (Homo sapiens, UniProt P50549 1-477); details: protein: recombinant; tags: N-terminal GST; dsDNA, one strand shown
# Chain of ETV1 (P50549 whole entry): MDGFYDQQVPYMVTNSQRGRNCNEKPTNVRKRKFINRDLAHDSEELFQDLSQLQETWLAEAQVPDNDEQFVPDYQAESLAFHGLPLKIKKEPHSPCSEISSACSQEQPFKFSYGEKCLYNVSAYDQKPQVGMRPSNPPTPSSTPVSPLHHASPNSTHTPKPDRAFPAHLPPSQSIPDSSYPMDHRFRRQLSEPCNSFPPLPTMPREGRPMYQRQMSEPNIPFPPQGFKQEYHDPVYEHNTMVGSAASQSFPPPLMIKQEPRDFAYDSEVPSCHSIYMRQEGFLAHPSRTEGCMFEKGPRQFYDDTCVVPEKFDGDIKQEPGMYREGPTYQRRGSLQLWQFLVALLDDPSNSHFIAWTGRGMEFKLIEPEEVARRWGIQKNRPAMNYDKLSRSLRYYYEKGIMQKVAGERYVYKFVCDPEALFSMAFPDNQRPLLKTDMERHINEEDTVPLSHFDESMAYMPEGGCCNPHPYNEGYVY
# Outline: as §1
sequence,measurement,setting,value
ATAAGC,binding signal,[1],"1.02 fold enrichment (6-mer frequency, TF over GST control)"
same,binding signal,[2],"1.09 fold enrichment (6-mer frequency, TF over GST control)"
same,binding signal,[3],"1.11 fold enrichment (6-mer frequency, TF over GST control)"
same,binding signal,[4],"1.08 fold enrichment (6-mer frequency, TF over GST control)"
same,binding signal,[5],"1.1 fold enrichment (6-mer frequency, TF over GST control)"
same,binding signal,[6],"1.05 fold enrichment (6-mer frequency, TF over GST control)"
same,binding signal,[7],"1.01 fold enrichment (6-mer frequency, TF over GST control)"
same,binding signal,[8],"1.11 fold enrichment (6-mer frequency, TF over GST control)"
same,binding signal,[9],"1.05 fold enrichment (6-mer frequency, TF over GST control)"
same,binding signal,[10],"1.02 fold enrichment (6-mer frequency, TF over GST control)"
same,binding signal,[11],"1.11 fold enrichment (6-mer frequency, TF over GST control)"
same,binding signal,[12],"1.67 fold enrichment (6-mer frequency, TF over GST control)"
same,binding signal,[13],"1.08 fold enrichment (6-mer frequency, TF over GST control)"
same,binding signal,[14],"1.11 fold enrichment (6-mer frequency, TF over GST control)"
same,binding signal,[15],"1.07 fold enrichment (6-mer frequency, TF over GST control)"
same,binding signal,[16],"1.12 fold enrichment (6-mer frequency, TF over GST control)"
same,binding signal,[17],"2.4 fold enrichment (6-mer frequency, TF over GST control)"
same,binding signal,[18],"1.11 fold enrichment (6-mer frequency, TF over GST control)"
